Results filed as inconclusive are left out. The source made the active and inactive calls. The call rests on the fitted dose curve; in most records, active means well fitted curve in the direction sought with a large enough effect in the repeat runs; inconclusive means weak or mixed curves; inactive means no such curve, though single readings can be large; an effect the other way counts as inactive or inconclusive.
Assay: Human pregnane X receptor (PXR) small molecule agonists, qHTS cell viability counter screen (AID 1346977); further: nearly all actives have a fitted effect of over 50% in size; further: potency means the concentration at half of the fitted maximal effect
Conditions: PXR-Luc HepG2 viability, CellTiter-Fluor, 24 h; series mostly up to 92.4 µM; activity change, negative = cytotoxicity: at the top concentration
Procedure, shortened: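 HepG2 cells stably carrying the PXR-Luc reporter are cultured with 5% charcoal-stripped FBS and treated with compounds for 24hr. CellTiter-Fluor is added at 23hr and fluorescence is read after 1hr.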
On the % scale 0 is the no-effect control and ±100 the full control effect.

Structure (SMILES) | activity change, negative = cytotoxicity | Potency
OCC1CC2CC1C1CCC(CO)C21 (stereo not given) | 11.8% (inactive) | 
CC(=O)/C(C)=C/C1C(C)=CCCC1(C)C (stereo not given) | 2.5% (inactive) | 
O=[N+]([O-])c1cc[n+]([O-])cc1 |  | 54.5 µM (active)
CC(=O)N(CC(=O)N(C)C)c1ccccc1 | 11.6% [at 42.5 µM] (inactive) | 
Nc1ccc(C(=O)N2CC3CC(CN(Cc4ccccc4)C3)C2)cc1 | 0.693% [at 42.5 µM] (inactive) | 
CC(=O)O[C@@H]1C(=O)O[C@@H]2[C@H]1OC(=O)[C@@H]2OC(C)=O | 4.07% [at 42.5 µM] (inactive) | 
CC(C)NCC(O)COc1ccc(CC(N)=O)cc1 (stereo not given) | 6.71% (inactive) | 
Cc1c(Cn2ccnc2)c2ccccc2n1CCC(=O)O | 6.91% [at 42.5 µM] (inactive) | 
CCN(CC)CCOc1ccc2c(c1)C(=O)c1cc(OCCN(CC)CC)ccc1-2 |  | 13.3 µM (active)
C=CC(=O)OCC(C)OCC(C)OCC(C)OC(=O)C=C (stereo not given) | -0.433% (inactive) | 
O=c1[nH]cnc2ccccc12 | -10.6% (inactive) | 
Oc1ccc(C(O)CNCCCCCCNCC(O)c2ccc(O)c(O)c2)cc1O (stereo not given) | -16.4% [at 42.5 µM] (inactive) | 
CC(CN)CCCN (stereo not given) | 5.19% (inactive) | 
CCCCCOC(=O)c1ccc(O)cc1 | -19.2% (inactive) | 
C[C@H](CCC(=O)O)[C@H]1CC[C@H]2[C@@H]3[C@H](O)C[C@@H]4C[C@H](O)CC[C@]4(C)[C@H]3CC[C@]12C | -23.6% (inactive) | 
CC1(C)CCC(C)(C)c2cc(NC(=O)c3ccc(C(=O)O)cc3)ccc21 | -6.21% [at 42.5 µM] (inactive) | 
CCOc1nc2cccc(C(=O)O)c2n1Cc1ccc(-c2ccccc2-c2nn[nH]n2)cc1 | 6.8% [at 42.5 µM] (inactive) | 
CCc1nn(C2CCCCC2)c2cc(C3(C#N)CCC(C(=O)O)CC3)ccc12 (stereo not given) |  | 48.6 µM (active)
CCCCC(CC)COCCCN (stereo not given) | -4.91% (inactive) | 
Oc1ccc2c(c1)OCO2 | -5.89% (inactive) | 
NC(N)=NN=C(/C=C/c1ccc([N+](=O)[O-])o1)/C=C/c1ccc([N+](=O)[O-])o1 |  | 6.68 µM (active)
CCCCCCCCCCCCC(=O)O | -4.68% (inactive) | 
SC1CCCC1 | 4.03% (inactive) | 

Assay: Caspase-3/7 induction in HepG2 cells by small molecules, qHTS assay (AID 1346978); further: nearly all actives have a fitted effect of over 15% in size
Conditions: HepG2 caspase-3/7 activation, Caspase-Glo luminescence, 17 h; series mostly up to 92.4 µM; caspase activation: at the top concentration
Procedure, shortened: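 Wild-type HepG2 cells (2,000/well) were settled 5 h at 37 C, 5% CO2, then exposed to compounds in DMSO for 17 h. Caspase-3/7 activity was read by luminescence 30 min after adding Caspase-Glo 3/7 reagent at room temperature.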

Structure (SMILES) | caspase activation
OCC1CC2CC1C1CCC(CO)C21 (stereo not given) | -0.95% (inactive)
CC(=O)/C(C)=C/C1C(C)=CCCC1(C)C (stereo not given) | 0.606% (inactive)
O=[N+]([O-])c1cc[n+]([O-])cc1 | 0.109% (inactive)
CC(=O)N(CC(=O)N(C)C)c1ccccc1 | 0.245% [at 42.5 µM] (inactive)
COC(=O)C(C)=O | 0.961% (inactive)
Nc1ccc(C(=O)N2CC3CC(CN(Cc4ccccc4)C3)C2)cc1 | 0.0964% [at 42.5 µM] (inactive)
CC(=O)O[C@@H]1C(=O)O[C@@H]2[C@H]1OC(=O)[C@@H]2OC(C)=O | -2.24% [at 42.5 µM] (inactive)
CC(C)NCC(O)COc1ccc(CC(N)=O)cc1 (stereo not given) | -0.067% (inactive)
CC(C)(C)C(=O)OCOP(=O)(COCCn1cnc2c(N)ncnc21)OCOC(=O)C(C)(C)C | 1.16% [at 42.5 µM] (inactive)
Cc1c(Cn2ccnc2)c2ccccc2n1CCC(=O)O | -0.952% [at 42.5 µM] (inactive)
CCC(C)N(C)C(=O)c1cc2ccccc2c(-c2ccccc2Cl)n1 (stereo not given) | 3.78% [at 42.5 µM] (inactive)
CCN(CC)CCOc1ccc2c(c1)C(=O)c1cc(OCCN(CC)CC)ccc1-2 | 9.46% [at 42.5 µM] (inactive)
CCCCOc1ccc(CC(=O)NO)cc1 | -0.319% [at 42.5 µM] (inactive)
C=CC(=O)OCC(C)OCC(C)OCC(C)OC(=O)C=C (stereo not given) | 8.58% (inactive)
O=c1[nH]cnc2ccccc12 | -0.108% (inactive)
c1ccc(OCc2ccc(CCCN3CCOCC3)cc2)cc1 | -1.67% [at 42.5 µM] (inactive)

Structure (SMILES) | caspase activation
CCOC(=O)C1=C(C)NC(C)=C(C(=O)OC)C1c1cccc([N+](=O)[O-])c1 (stereo not given) | 2.52% [at 42.5 µM] (inactive)
CC(C)(C)c1cc(O)c(C(C)(C)C)cc1O | 5.14% (inactive)
Oc1ccc(C(O)CNCCCCCCNCC(O)c2ccc(O)c(O)c2)cc1O (stereo not given) | -1.71% [at 42.5 µM] (inactive)
CC[C@@H]1C[C@H](N(Cc2cc(C(F)(F)F)cc(C(F)(F)F)c2)C(C)=O)c2cc(C(F)(F)F)ccc2N1C(=O)OC(C)C | -1.38% (inactive)
CN(C(=O)CCCOc1ccc2[nH]c(=O)ccc2c1)C1CCCCC1 | -0.191% [at 42.5 µM] (inactive)
CC(CN)CCCN (stereo not given) | 0.078% (inactive)
CCCCCOC(=O)c1ccc(O)cc1 | -0.0606% (inactive)
O=C(CCN1CCN2CCCC2C1)N1c2ccccc2Sc2ccc(Cl)cc21 (stereo not given) | 1.09% [at 19 µM] (inactive)
CC(C)c1ccc2c(C(C)C)cc(C(C)C)c(S(=O)(=O)O)c2c1 | 0.603% (inactive)
CC1(C)CCC(C)(C)c2cc(NC(=O)c3ccc(C(=O)O)cc3)ccc21 | 0.72% [at 42.5 µM] (inactive)
O=C(/C=C/c1ccc(O)c(O)c1)O[C@@H]1C[C@](O)(C(=O)O)C[C@@H](O)[C@H]1O | -0.135% (inactive)
CCOc1nc2cccc(C(=O)O)c2n1Cc1ccc(-c2ccccc2-c2nn[nH]n2)cc1 | -0.776% [at 42.5 µM] (inactive)
CCc1nn(C2CCCCC2)c2cc(C3(C#N)CCC(C(=O)O)CC3)ccc12 (stereo not given) | -1.77% (inactive)
CCOc1ccc2[nH]cc(C(=O)NCc3ccccc3)c(=O)c2n1 | -2.92% (inactive)
CCCCc1cc2ccccc2c(OCCN(C)C)n1 | 4% [at 42.5 µM] (inactive)
CCCCC(CC)COCCCN (stereo not given) | 0.203% (inactive)

From PubChem BioAssay (Tox21)
